Screens deposited in PubChem by National Center for Advancing Translational Sciences (NCATS).
KB-3-1 cytotox: kills parental KB-3-1 adenocarcinoma cells; KB-3-1 viability, CellTiter-Glo ATP luminescence, 72 h; Potency, µM (highest dose often 46.1 µM), actives largely listed as cytotoxic; 400,000 compounds, 1.4% hits; also: nearly all actives have a fitted effect of over 60% in size
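Cytotoxicity in the drug-sensitive parental line KB-3-1 was scored as loss of CellTiter-Glo luminescence following 72 h incubation with compound. Values come from curve fitting of normalized concentration-response data.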
KB-V1 MDR tox: kills drug-selected multidrug resistant KB-V1 cells; KB-V1 MDR cells viability, CellTiter-Glo, 72 h; Potency, µM (highest dose often 46.1 µM), hits mostly cytotoxic; 400,000 compounds, 3.4% hits; AID 1347076; also: nearly all actives have a fitted effect of over 60% in size
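Cells of the MDR subline KB-V1 are plated, dosed with compound at multiple concentrations, and incubated 72 h at 37 degrees C; CellTiter-Glo is then added and luminescence read after 10 min.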
SW480 rereplic: DNA re-replication induction in SW480 cells; AID 624297; SW480 DNA re-replication, Hoechst DNA content imaging, 48 h; Potency, µM (titrated, usually from 46.1 µM), usual class: activators; 340,000 compounds, 1.8% hits; also: nearly all actives have a fitted effect of over 55% in size
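Quantitative HTS format with DMSO vehicle controls; 48 hr drug incubation at 37 C, then 40 min Hoechst staining and scanning imager measurement at 405 nm excitation.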
IL-1B inflam inh: blocks inflammasome-driven IL-1 beta release; THP-1 LPS/ATP IL-1B secretion, AlphaLISA, 16 h; hits give low values; activity change, % at 57.5 µM; 360,000 compounds, 4.7% hits; AID 743279; in the data active = activity change below about -50%; inconclusive = mostly about -30% to -49%
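THP-1 cells pretreated 1 hr with compounds (up to 57.5 uM final), then stimulated with LPS (250 ng/mL final) plus ATP (1.25 mM final); secreted IL-1B measured by AlphaLISA after 16 hr, decreased signal indicating inhibition.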
MCF10A rereplic: inducers of DNA re-replication in MCF 10A breast cells; 350,000 compounds, 2.9% hits; Potency, µM (highest dose often 46.1 µM), actives largely listed as activators; AID 624296; MCF 10A DNA re-replication, Hoechst nuclear intensity, 48 h; also: nearly all actives have a fitted effect of over 50% in size
A number is an active result; n = inactive; u = inconclusive; x = no result shown; [ ] = remark or other dose. Compounds with a hit are over-represented: about 9.9% of the library has one in this group of screens. Unless noted, calls follow the shape of the dose curve; as a rule, active = well fitted curve in the direction sought with a large enough effect; inconclusive = small, poorly fitted or top-dose-only effect, or another doubt; inactive = no such curve, though single readings can be large; an effect the other way counts as inactive or inconclusive.

SMILES	KB-3-1 cytotox	KB-V1 MDR tox	SW480 rereplic	IL-1B inflam inh	MCF10A rereplic
CC1=CSC2=NC(=O)/C(=C\c3cccn3-c3ccc([N+](=O)[O-])cc3)C(=N)N12	n	2.91µM	u	n	u
Cn1c(-c2sc3ccccc3c2Cl)n[nH]c1=S	21µM	16µM	n	n	n
Cc1ccc(NC(=S)Nc2ccc3cn[nH]c3c2)cc1	n	n	n	n	n
N#Cc1cc2c(=O)n3ccccc3nc2n(-c2nnc(SCc3ccccc3Cl)s2)c1=O	n	n	x	x	x
CCOC(=O)c1ccc(N2C(=O)c3n[nH]c(-c4ccco4)c3C2c2ccc(O)c(OCC)c2)cc1 (stereo not given)	n	n	x	x	x
Cc1cc(-c2ccc3c(c2)COc2c4ccccc4nn2-3)on1	n	n	u	n	n
Cc1cc(N2C(=O)C(O)=C(C(=O)c3cc4ccccc4o3)C2c2cccc(Br)c2)no1 (stereo not given)	n	u	n	n	18µM
Cc1cc(OCC(=O)OCC(=O)Nc2ccc(Cl)cn2)ccc1Cl	n	u	u	n	n
Cc1ccc(C)c(S(=O)(=O)N2CCCOC2CNC(=O)C(=O)NCCc2ccccc2)c1 (stereo not given)	n	u	u	n	u
O=C(NCCc1ccccc1)C(=O)NCCC1CCCCN1S(=O)(=O)c1cccs1 (stereo not given)	n	2.3µM	n	n	n
O=C(COC(=O)c1ccc2c(c1[N+](=O)[O-])C(=O)c1ccccc1C2=O)NC1CC1	u	n	u	-77	u
CCc1ccc(NC(=O)CSc2nc3ccccc3c(=O)n2CCCN2CCC(C)CC2)cc1	u	u	n	-100	u
COc1ccc(CN2C(=O)C(CC(=O)NC3CCCCC3)CC(C(=O)N(C)C)=C2C)cc1 (stereo not given)	n	n	x	n	x
CCN(CC)S(=O)(=O)c1cccc(C(=O)N[C@H](C(=O)Nc2nc3ccccc3s2)C(C)C)c1	n	n	n	n	n
CN1CCN(c2ccccc2NC(=O)c2ccc(-c3cccc(Cl)c3)o2)CC1	u	n	u	n	20.6µM
O=C(COC(=O)Cc1ccc(-c2ccccc2)cc1)NCc1ccccc1	n	n	n	n	u
CCOC(=O)c1ccc(NC(=O)CCc2nc(-c3ccc(C)cc3)no2)cc1	n	n	n	-69	15µM
FC(F)(F)c1nc2ccccc2n2c(-c3ccc(Cl)cc3)nnc12	4.61µM	5.8µM	n	u	13µM
COc1cc(OC)cc(-c2nc3ccccc3c(=O)n2OC(=O)c2ccc(Br)cc2)c1	n	u	u	n	n
CC(C)Nc1nc(-c2ccccc2)nc(-n2ccnc2)n1	n	n	n	u	n
N#Cc1cc(C#N)c(N2CCN(c3cccc(Cl)n3)CC2)nc1N	n	18µM	n	n	3.3µM
CCn1c(=O)c2c(nc3n2CCN3c2ccc(OC)cc2)n(C)c1=O	n	n	x	x	x
Cc1cc(/N=C/C=C2\N(C)c3ccccc3C2(C)C)n(CCC#N)n1	n	n	n	-90	n
O=C(NCc1ccccc1)C(c1ccc(C(F)(F)F)cc1)N1CCN(CCN2CCOCC2)CC1 (stereo not given)	n	n	x	n	x
O=C(OCc1cc(=O)n2nc(C3CC3)sc2n1)c1ccc(F)cc1	n	n	x	x	x
SMILES	KB-3-1 cytotox	KB-V1 MDR tox	SW480 rereplic	IL-1B inflam inh	MCF10A rereplic
N#CCC(=O)Nc1ccc(C(=O)OCC(=O)NC(=O)Nc2ccc3c(c2)OCCO3)cc1	n	n	n	u	n
COc1ccc(C(=O)C2CCN(C(=O)c3ccco3)CC2)cc1	n	23.1µM	n	n	n
CC1=CN2C(=N)/C(=C/c3ccc(C)o3)C(=O)N=C2S1	n	n	n	n	n
COC(=O)c1sc2nc3c(c(-c4cccs4)c2c1N)CCCC3	n	u	18.4µM	n	9.2µM
COCCN1CCN(C(=O)c2ccc3nc(Cc4ccc(OC)c(OC)c4)oc3c2)CC1	4.6µM	u	u	n	n
COc1ccc(-c2c3c(=O)n(C)c(=O)n(C)c3cn2C2CCCCC2)cc1	n	n	n	-53.8	n
CCC[n+]1c2ccccc2cc2ccccc21	u	20.6µM	11.6µM	-99.0	13µM
COc1cccc(-n2c(=O)n(Cc3ccccc3)c(=O)c3[nH]cnc32)c1C	n	n	n	n	n
Cc1ccccc1-n1c(SCC(=O)Nc2ccc3c(c2)OCO3)nnc1-c1ccccn1	u	2.1µM	u	n	n
O=C(c1ccc2ncsc2c1)N1CCN(c2ccccc2Cl)CC1	n	u	n	-66	n
CCOC(=O)/C=c1\s/c(=C\c2ccc(C(F)(F)F)cc2)c(=O)n1CC(=O)NCc1ccco1	n	n	2.3µM	n	23µM
C=CCOc1ccc(C2/C(=C(\O)c3ccc4c(c3)OCCO4)C(=O)C(=O)N2CCCN2CCOCC2)cc1 (stereo not given)	n	u	n	n	n
CCc1ccccc1NC(=O)Cn1c(C(=O)OC)cc2oc(C)cc21	n	n	x	x	x
FC(F)Sc1ccc(NC(=S)NC(c2ccccc2)c2ccccc2)cc1	u	u	u	-68	3.7µM
C[C@]12CC[C@H]3c4ccc(O)cc4CC[C@@H]3[C@H]1CC[C@@H]2OP(=O)(O)O	x	x	n	x	n
Cc1ccc(-n2nnnc2Sc2nc([N+](=O)[O-])nn2C)cc1	n	n	16.4µM	-56.9	u
O=C(Cn1cc(C(F)(F)F)cc(Cl)c1=O)NC1CCS(=O)(=O)C1 (stereo not given)	n	n	n	n	n
CC(C)[C@H](NS(=O)(=O)c1ccccc1)C(=O)OCC(=O)N1N=C(c2ccc(Cl)cc2)CC1c1ccco1 (stereo not given in full)	n	u	n	-72	n
COc1ccc(C(=O)/C=C/c2ccc(N3CCCCC3)c([N+](=O)[O-])c2)c(OC)c1	n	u	u	u	12µM
O=C1CCC/C1=c1\s/c(=C/c2cccnc2)c(=O)n1-c1ccccc1	x	x	n	-73	n
CCOc1cc(C(=S)N2CCOCC2)ccc1OS(=O)(=O)c1ccc(OC)cc1	n	n	n	n	n
Cc1ccc(C)c(NC2=NC3(CCCCC3)N=C(N)N2)c1	18µM	n	n	n	n
CNC(=S)N(CCc1c(C)[nH]c2ccc(C)cc12)Cc1ccc(OC)c(OC)c1	n	n	n	n	n
Cc1cccc(C(=O)CC(=O)c2cc(Cl)ccc2O)c1	u	9.2µM	n	n	u
COc1cc(/C=C2/NC(=O)N(Cc3ccccc3F)C2=O)cc(OC)c1OC	n	0.18µM	n	u	n
SMILES	KB-3-1 cytotox	KB-V1 MDR tox	SW480 rereplic	IL-1B inflam inh	MCF10A rereplic
CC(=O)Nc1c(-c2ccccc2)c2cc(Br)ccc2[nH]c1=O	n	n	n	n	0.731µM
CC1CCN(S(=O)(=O)c2cn(CC(=O)Nc3ccc(F)c(Cl)c3)c(=O)c3ccccc23)CC1	u	n	x	x	x
Cn1c(NCc2ccco2)nc2c1c(=O)n(Cc1ccc(Cl)cc1Cl)c(=O)n2C	n	n	16µM	n	u
CCOC(=O)Cn1c(=N)n(Cc2ccccc2)c2ccccc21	n	n	n	n	n
CCC(=O)Nc1ccc2nc3c(=O)n(C)c(=O)n(C)c3nc2c1	n	n	x	x	x
CC(NCCS(=O)(=O)c1ccc(Cl)cc1)c1cccc(Cl)c1 (stereo not given)	n	u	n	-60	n
CS(=O)(=O)c1ccc(S(=O)(=O)N2CCN(C(=O)C(O)c3ccccc3)CC2)cc1 (stereo not given)	n	n	x	n	x
CC(CCc1ccccc1)NC(=O)C1CCN(S(=O)(=O)c2ccc(F)cc2)CC1 (stereo not given)	n	n	n	-63.3	n
